# From PubChem BioAssay AID1347165 (National Center for Advancing Translational Sciences (NCATS), 2019)
# Screen size: about 220,000 compounds; about 5,700 (2.6%) were called active. Entries that show only a call come without a potency. Another 18% or so got no clear call; they are omitted. The sample holds actives, similar compounds and a random draw of the others, so the mix is not that of the screen. Calls follow the shape of the dose curve; as a rule, active = well fitted inhibition curve with a large enough effect; inconclusive = small, poorly fitted or top-dose-only effect; inactive = no such curve, though single readings can be large or run the other way.
# Target: Lysine-specific demethylase 5B (Homo sapiens) (UniProt Q9UGL1)
# Sequence (Q9UGL1 whole entry, looked up): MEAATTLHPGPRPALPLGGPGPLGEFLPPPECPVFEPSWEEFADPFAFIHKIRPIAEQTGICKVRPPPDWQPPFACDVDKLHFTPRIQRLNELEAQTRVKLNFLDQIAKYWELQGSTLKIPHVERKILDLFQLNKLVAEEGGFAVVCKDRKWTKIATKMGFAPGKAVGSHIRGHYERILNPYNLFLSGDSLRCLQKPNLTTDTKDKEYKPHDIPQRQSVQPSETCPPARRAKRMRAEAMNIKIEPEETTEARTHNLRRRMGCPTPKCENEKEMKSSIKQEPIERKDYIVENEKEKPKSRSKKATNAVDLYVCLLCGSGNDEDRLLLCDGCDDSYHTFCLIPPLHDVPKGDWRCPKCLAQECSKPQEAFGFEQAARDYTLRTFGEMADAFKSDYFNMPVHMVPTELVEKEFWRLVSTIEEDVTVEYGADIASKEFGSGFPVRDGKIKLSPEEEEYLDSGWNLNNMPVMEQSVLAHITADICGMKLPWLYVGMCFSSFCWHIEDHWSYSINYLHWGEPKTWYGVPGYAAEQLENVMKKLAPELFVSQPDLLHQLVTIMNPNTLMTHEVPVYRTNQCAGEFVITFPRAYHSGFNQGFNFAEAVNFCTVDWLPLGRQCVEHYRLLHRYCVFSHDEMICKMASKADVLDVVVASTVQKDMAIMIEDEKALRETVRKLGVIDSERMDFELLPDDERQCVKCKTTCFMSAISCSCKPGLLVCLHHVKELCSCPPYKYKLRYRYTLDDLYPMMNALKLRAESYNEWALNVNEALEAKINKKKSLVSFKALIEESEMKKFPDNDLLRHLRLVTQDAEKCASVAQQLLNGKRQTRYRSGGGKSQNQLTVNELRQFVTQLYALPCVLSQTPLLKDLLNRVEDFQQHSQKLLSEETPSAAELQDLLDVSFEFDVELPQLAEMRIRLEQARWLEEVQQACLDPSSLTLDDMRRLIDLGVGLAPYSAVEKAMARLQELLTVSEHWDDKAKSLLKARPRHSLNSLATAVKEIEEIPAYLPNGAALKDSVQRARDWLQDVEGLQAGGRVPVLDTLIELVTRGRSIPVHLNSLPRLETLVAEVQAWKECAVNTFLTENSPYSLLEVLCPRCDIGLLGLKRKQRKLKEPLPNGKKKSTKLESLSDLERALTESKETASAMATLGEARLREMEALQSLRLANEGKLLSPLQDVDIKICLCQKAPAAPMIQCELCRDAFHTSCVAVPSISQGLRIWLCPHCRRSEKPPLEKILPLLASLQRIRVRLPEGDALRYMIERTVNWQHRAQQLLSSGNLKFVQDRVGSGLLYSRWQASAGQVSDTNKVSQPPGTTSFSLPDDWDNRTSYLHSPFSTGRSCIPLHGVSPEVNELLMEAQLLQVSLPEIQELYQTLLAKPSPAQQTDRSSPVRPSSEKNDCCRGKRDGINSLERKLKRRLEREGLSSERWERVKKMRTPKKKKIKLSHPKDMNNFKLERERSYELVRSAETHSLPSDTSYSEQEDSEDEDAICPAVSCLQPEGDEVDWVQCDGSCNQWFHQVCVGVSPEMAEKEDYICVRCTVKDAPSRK
# Experiment: Primary screen for KDM5B Histone Demethylases FDH-coupled qHTS; also: nearly all actives have a fitted effect of over 70% in size
# Settings: FDH-coupled NADH fluorescence (FDH is formaldehyde dehydrogenase); series mostly up to 57.7 µM
# In short: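 Measured: NADH fluorescence change, 30 min, RT. System: KDM5BΔAP 200 nM final, H3K4me3 peptide, α-KG, Fe(II), ascorbate, NAD⁺ plus FDH, pH 7.5 HEPES. Compounds: titrated, 10 min pre-incubation with enzyme.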
# Potency is read from the fitted curve at half-maximal effect.
row,Structure (SMILES),Potency
1,O=c1cc(N2CCOCC2)oc2c(NCc3ccncc3)nccc12,35.5 µM (active)
2,O=C(COc1ccc(Cl)cc1)Nc1ccc2oc(-c3ccc(F)cc3)nc2c1,inactive
3,COc1cc(F)ccc1-c1ccnc2nc(C(C)C)nn12,28.2 µM (active)
4,CC[C@H](C)NC(=O)c1ccc2nc(-c3ccc(C)cc3)cc(OC)c2c1,inactive
5,COc1ccc(CNc2nc(-c3ccc(Cl)cc3)nn2S(=O)(=O)c2ccc(C)cc2)cc1,inactive
6,O=C1COc2ccc(Nc3ccccc3F)nc2CN1Cc1ccccc1F,35.5 µM (active)
7,NC(=O)c1cccc(-c2ncc3c(n2)OCCN(c2cccc(C(F)(F)F)c2)C3=O)c1,inactive
8,CCOC(=O)CN(CCOC)C(=O)CCCc1ccccc1,inactive
9,O=C(C1CCCC1)N1Cc2ccccc2CC2(CCCCN2CC2CCNCC2)C1 (stereo not given),inactive
10,O=C(NCC1CC1)c1nc2c(o1)CCN(Cc1cccc(F)c1F)CC2,inactive
11,O=C(c1cnc[nH]1)N1C[C@@H](COCC2CC2)[C@H](c2ccccn2)C1,inactive
12,CCOc1cc(CNc2nn[nH]n2)ccc1OCc1ccccc1Cl,inactive
13,COc1cccc(-c2cn3c(n2)NCCC3)c1,25.1 µM (active)
14,COc1ccc(OC2CN(Cc3cccn3C)C2)cc1,44.7 µM (active)
15,CCNCc1ccccc1C(F)(F)F,inactive
16,Cc1ccc(CNC(=O)[C@H](C)NC(=O)[C@@H]2Cc3ccccc3CN2)cc1,inactive
17,COCCCNC(=O)c1ccc2c(c1)n(Cc1cccc(OC)c1)c(=O)c1ccnn12,inactive
18,O=C(CCSc1nc2ccccc2s1)NCc1cc(F)cc(F)c1,inactive
19,Cc1cc(OCC(=O)N2CCN(c3ncccn3)CC2)ccc1Cl,inactive
20,COc1ccc2cc(C(=O)N3CCC(C(C)C(=O)NCCCN4CCCC4)CC3)[nH]c2c1 (stereo not given),inactive
21,Cc1cc(C)c(NC(=O)CSc2nc3ccncc3[nH]2)c(C)c1,inactive
22,CC(C)c1ccc(/C=C/C(=O)NCCCN2CCOCC2)cc1,inactive
23,CC1CCN(c2ccc(NC(=O)Cn3c(-c4cscn4)nc4ccccc43)cc2)CC1,inactive
24,COc1ccc(C2=NOC(C(=O)Nc3cc(C)nn3-c3ccccc3)C2)cc1 (stereo not given),inactive
25,COc1ccc(CNC(=O)c2ccc3oc(C(C)C)nc3c2)cc1,inactive
26,CN(C)C[C@@H]1CN(S(C)(=O)=O)C[C@H]1NC(=O)c1cccc(F)c1,inactive
27,COc1ccc(-c2ncc3c(n2)OCCN(Cc2ccccc2)C3=O)cn1,28.2 µM (active)
28,O=C(N/N=C/c1ccccc1Cl)c1ccc(Cl)s1,inactive
29,COc1cccc(/C=C2\C=C(c3ccc(C)cc3)OC2=O)c1OC(C)=O,inactive
30,CCc1ccc(N/C(N)=N/c2nc(C)cc(C)n2)cc1,inactive
